Laboratory results: PubChem BioAssay (NCATS)
Records with an inconclusive call do not appear. Activity calls are given as the source filed them. The call rests on the fitted dose curve; in most records, active means well fitted inhibition curve with a large enough effect; inconclusive means small, poorly fitted or top-dose-only effect; inactive means flat fitted curve, though single readings scatter. Peptide text beside a SMILES is read from it.

Experiments:
[1] = target: Luciferin 4-monooxygenase (Photinus pyralis) (UniProt P08659); assay: Biochemical firefly luciferase enzyme assay for NPC (AID 624030); further: nearly all actives have a fitted effect of over 70% in size; further: potency means the concentration at half of the fitted maximal effect
Chain of Luciferin 4-monooxygenase (Photinus pyralis) (P08659 whole entry, looked up): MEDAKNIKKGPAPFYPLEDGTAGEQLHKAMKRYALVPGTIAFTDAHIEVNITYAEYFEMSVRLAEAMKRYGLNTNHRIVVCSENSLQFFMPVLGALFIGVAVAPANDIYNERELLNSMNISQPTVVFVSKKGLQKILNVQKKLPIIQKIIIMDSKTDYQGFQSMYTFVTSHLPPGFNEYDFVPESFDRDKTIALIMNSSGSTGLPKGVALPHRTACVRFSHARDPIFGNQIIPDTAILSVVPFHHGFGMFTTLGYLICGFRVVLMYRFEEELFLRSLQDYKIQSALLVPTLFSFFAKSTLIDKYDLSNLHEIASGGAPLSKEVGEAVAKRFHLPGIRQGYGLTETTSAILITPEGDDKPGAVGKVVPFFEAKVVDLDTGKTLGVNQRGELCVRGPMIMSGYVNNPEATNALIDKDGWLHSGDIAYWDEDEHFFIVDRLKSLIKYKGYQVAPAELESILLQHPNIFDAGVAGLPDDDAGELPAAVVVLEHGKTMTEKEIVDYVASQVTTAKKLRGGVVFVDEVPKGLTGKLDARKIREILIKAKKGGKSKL
Procedure, shortened: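 Direct inhibition of firefly luciferase enzyme (10 nM final, 50 mM Tris Acetate) assessed by luminescence within 5 minutes. Percent activity scaled between DMSO and PTC124 positive control, with concentration-effect curves classified by fit quality and response.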

[2] = system: 3D7; assay: qHTS profiling for inhibitors of Plasmodium falciparum proliferation (AID 504749); further: nearly all actives have a fitted effect of over 60% in size; details: P. falciparum in erythrocytes, SYBR Green DNA, 72 h; series mostly up to 28.7 µM
Procedure, shortened: (§1)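 Three-day growth assay of blood-stage parasites in erythrocytes (0.3% parasitemia, 2.5% hematocrit) at 37 C, 5% CO2, quantified by SYBR Green DNA staining after overnight detergent lysis.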

[3] = system: AS120; assay: as above; details: P. falciparum in erythrocytes, SYBR Green DNA, 72 h; series mostly up to 28.7 µM
Procedure, shortened: as §1

[4] = system: ATS95; assay: as above; details: P. falciparum in erythrocytes, SYBR Green DNA, 72 h; series mostly up to 28.7 µM
Procedure, shortened: as §1

[5] = system: CP191; assay: as above; details: P. falciparum in erythrocytes, SYBR Green DNA, 72 h; series mostly up to 28.7 µM
Procedure, shortened: as §1

[6] = system: CP211; assay: as above; details: P. falciparum in erythrocytes, SYBR Green DNA, 72 h; series mostly up to 28.7 µM
Procedure, shortened: as §1

[7] = system: CP247; assay: as above; details: P. falciparum in erythrocytes, SYBR Green DNA, 72 h; series mostly up to 28.7 µM
Procedure, shortened: as §1

[8] = system: CP250; assay: as above; details: P. falciparum in erythrocytes, SYBR Green DNA, 72 h; series mostly up to 28.7 µM
Procedure, shortened: as §1

[9] = system: CP262; assay: as above; details: P. falciparum in erythrocytes, SYBR Green DNA, 72 h; series mostly up to 28.7 µM
Procedure, shortened: as §1

[10] = system: CP297; assay: as above; details: P. falciparum in erythrocytes, SYBR Green DNA, 72 h; series mostly up to 28.7 µM
Procedure, shortened: as §1

[11] = system: CP335; assay: as above; details: P. falciparum in erythrocytes, SYBR Green DNA, 72 h; series mostly up to 28.7 µM
Procedure, shortened: as §1

[12] = system: Dd2; assay: as above; details: P. falciparum in erythrocytes, SYBR Green DNA, 72 h; series mostly up to 28.7 µM
Procedure, shortened: as §1

[13] = system: ECU; assay: as above; details: P. falciparum in erythrocytes, SYBR Green DNA, 72 h; series mostly up to 28.7 µM
Procedure, shortened: as §1

[14] = system: GB4; assay: as above; details: P. falciparum in erythrocytes, SYBR Green DNA, 72 h; series mostly up to 28.7 µM
Procedure, shortened: as §1

[15] = system: N140; assay: as above; details: P. falciparum in erythrocytes, SYBR Green DNA, 72 h; series mostly up to 28.7 µM
Procedure, shortened: as §1

[16] = system: P93_24; assay: as above; details: P. falciparum in erythrocytes, SYBR Green DNA, 72 h; series mostly up to 28.7 µM
Procedure, shortened: as §1

[17] = system: PAD; assay: as above; details: P. falciparum in erythrocytes, SYBR Green DNA, 72 h; series mostly up to 28.7 µM
Procedure, shortened: as §1

[18] = system: SC27B; assay: as above; details: P. falciparum in erythrocytes, SYBR Green DNA, 72 h; series mostly up to 28.7 µM
Procedure, shortened: as §1

[19] = system: TAB113; assay: as above; details: P. falciparum in erythrocytes, SYBR Green DNA, 72 h; series mostly up to 28.7 µM
Procedure, shortened: as §1

[20] = system: TAB165; assay: as above; details: P. falciparum in erythrocytes, SYBR Green DNA, 72 h; series mostly up to 28.7 µM
Procedure, shortened: as §1

Measured: Potency

CC(=O)OCC1=C(C(=O)O)N2C(=O)C(NC(=O)Cc3ccccc3)C2SC1 (stereo not given)
inactive: all assays above

COc1ccc(-c2nc3ccc(C4=C(C)CC(=O)NN4)cc3[nH]2)cc1
active: [1] 12.8 µM
inactive: [5] | [8] | [9] | [11]

CC(C)C(NC(=O)C(CC(=O)O)NC(=O)C(CCCCN)NC(=O)C(N)CCCN=C(N)N)C(=O)NC(Cc1ccc(O)cc1)C(=O)O (stereo not given) (H-RKDVY-OH; configuration not given here)
inactive: all assays above

CCC(Oc1ccccc1)C(=O)NC1C(=O)N2C1SC(C)(C)C2C(=O)O (stereo not given)
inactive: all assays above

CC(=O)OCC(=O)[C@@]1(O)CCC2C3CCC4=CC(=O)CC[C@]4(C)C3=CC[C@@]21C (stereo not given in full)
inactive: all assays above

CC(C)C[C@H](NC(=O)[C@@H](Cc1c[nH]c2ccccc12)NC(=O)[C@@H](Cc1ccc(O)cc1)NC(=O)[C@@H](CO)NC(=O)[C@@H](Cc1c[nH]c2ccccc12)NC(=O)C(Cc1cnc[nH]1)NC(=O)C1CCC(=O)N1)C(=O)N[C@@H](CCCN=C(N)N)C(=O)N1CCC[C@@H]1C(=O)NCC(N)=O (stereo not given in full)
inactive: all assays above
